IDE inh = human IDE inhibitors in live cells, primary screen, fluorescence polarization, HEK cells, FAbetaB substrate. 320,000 tested, 0.41% active. Insulin-degrading enzyme (Homo sapiens), P14735. inhibition, % at 5.59 µM. AID 434962, 2010. FAbetaB cleavage;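 active means percent inhibition above the average of all tested compounds plus 3 SD, set per screening campaign, cut at about 16% in these data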;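 further: IDE supplied by intact live HEK cells; FP after avidin binding of uncleaved biotin substrate so inhibition keeps polarization high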
IDE act = human IDE activators in live cells, primary screen, fluorescence polarization, HEK cells, FAbeta-B substrate; Insulin-degrading enzyme (Homo sapiens), P14735; 340,000 tested, 0.073% active; FAbeta-B cleavage; 0% vehicle, 100% cell-free pure enzyme wells; AID 493087, 2011; activation, % at 5.96 µM;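 active means activation above the mean of all tested compounds plus 3 SD, set per screening campaign, cut at about 17% in these data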
SKKanGAS inh = S. pyogenes SKKanGAS growth inhibitors in kanamycin, primary screen, streptokinase expression inhibitor project, SKKanGAS strain, BacTiter-Glo luminescence. 6 h. inhibition, % at 7.5 µM. 300,000 tested, 1.3% active. AID 1662, 2009;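 active means mean replicate score, as percent of positive control median, at least 50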;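 further: strain carries kanamycin resistance gene driven by streptokinase promoter and grows in 40 µg/ml kanamycin; loss of luminescence reflects streptokinase promoter inhibition or plain growth inhibition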
Exocytosis inh = LAMP-1 surface exposure blockers, TALL-104 cells – cell-based, flow cytometry, MLPCN library, primary screen. TALL-104 LAMP-1 surface exposure; cells stimulated with thapsigargin and PMA. inhibition, % at 10 µM. 360,000 tested, 0.66% active;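 active means inhibition above about 55%, limit read from the data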
PP5 primary = PP5 phosphatase inhibitors, primary screen, biochemical, fluorescence | Serine/threonine-protein phosphatase 5 (Homo sapiens), P53041 | purified PP5c, OMFP substrate fluorescence | AID 1987, 2009 | inhibition, % at 6.7 µM | 320,000 tested, 0.18% active;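 active means inhibition above the campaign's mean inhibition across all tested compounds plus 3 SD, cut at about 9.5% in these data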
Target sequence (P53041 whole entry, looked up): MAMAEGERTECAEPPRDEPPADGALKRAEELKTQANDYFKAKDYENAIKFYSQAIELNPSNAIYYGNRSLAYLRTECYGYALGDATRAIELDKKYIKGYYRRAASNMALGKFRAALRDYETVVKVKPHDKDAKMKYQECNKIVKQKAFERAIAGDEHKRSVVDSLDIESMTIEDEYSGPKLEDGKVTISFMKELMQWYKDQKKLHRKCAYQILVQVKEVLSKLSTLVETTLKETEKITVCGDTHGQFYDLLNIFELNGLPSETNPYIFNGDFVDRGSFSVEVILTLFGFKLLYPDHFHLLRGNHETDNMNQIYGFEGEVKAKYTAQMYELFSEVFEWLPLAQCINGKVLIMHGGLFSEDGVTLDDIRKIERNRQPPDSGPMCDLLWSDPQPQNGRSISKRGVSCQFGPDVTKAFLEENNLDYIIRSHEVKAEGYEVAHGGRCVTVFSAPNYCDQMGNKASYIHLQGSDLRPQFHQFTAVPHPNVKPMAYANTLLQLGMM
PP1 counter = PP1-alpha phosphatase inhibitors, primary screen, counter-screen for PP5 inhibitor project, biochemical, fluorescence, OMFP substrate, single point; Serine/threonine-protein phosphatase PP1-alpha catalytic subunit (Homo sapiens), P62136; purified PP1alpha; inhibition, % at 6.7 µM; 320,000 tested, 0.9% active; AID 2235, 2010;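 active means inhibition above the mean inhibition of all tested compounds plus 3 SD, computed separately for each screening campaign, cut at about 15% in these data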
Exocytosis CP01 = inhibitors of lytic granule exocytosis, confirmation, TALL-104 cells, flow cytometry, Cherry Pick01 | 1,500 tested, 11% active | AID 651954, 2012 | shares compounds with Exocytosis inh | LAMP-1 externalization; stimulated with PMA plus thapsigargin | inhibition, % at 10 µM; in the data active means inhibition above about 60%
Hits are given with their value. In the library only some 2.8% were active in any assay of this set; here they are far more common.

O=C(Nc1cnn(Cc2ccccc2)c1)c1cc2nc(-c3ccco3)cc(C(F)(F)F)n2n1 was read as IDE inh inactive, IDE act inactive, SKKanGAS inh inactive, Exocytosis inh 96.2, PP5 primary inactive, PP1 counter inactive and Exocytosis CP01 inactive.
Cc1ccc(C(=O)c2c(C)oc3c2C(=O)C(=O)c2ccccc2-3)cc1 was read as IDE inh inactive, IDE act inactive, SKKanGAS inh 93, Exocytosis inh 103, PP5 primary inactive, PP1 counter inactive and Exocytosis CP01 inactive.
c1ccc(CN2CCCC3(CCCN(Cc4nc(COc5ccccc5)no4)C3)C2)cc1 (stereo not given) was read as IDE inh inactive, IDE act inactive, SKKanGAS inh inactive, Exocytosis inh 60, PP5 primary inactive, PP1 counter inactive and Exocytosis CP01 inactive.
For CC(=O)Nc1cccc(-n2c(=O)n(Cc3ccccc3)c(=O)c3[nH]cnc32)c1 the results were IDE inh inactive, IDE act inactive, SKKanGAS inh inactive, Exocytosis inh 55.5, PP5 primary inactive, PP1 counter inactive and Exocytosis CP01 inactive.
Screening CCOC(=O)C1=C(C)N(c2ccccc2)C(=O)C1 returned IDE inh inactive, IDE act inactive, SKKanGAS inh inactive, Exocytosis inh 100.1, PP5 primary inactive, PP1 counter inactive and Exocytosis CP01 inactive.
`CC1CC(C)(C)Nc2ccc(OC(=O)c3ccco3)cc21` (stereo not given) gave IDE inh inactive, IDE act inactive, SKKanGAS inh inactive, Exocytosis inh 82, PP5 primary inactive, PP1 counter inactive and Exocytosis CP01 inactive.
`O=C(CN1CCN(Cc2ccc(F)cc2Cl)CC1)NCc1ccccc1` gave IDE inh inactive, IDE act inactive, SKKanGAS inh inactive, Exocytosis inh inactive, PP5 primary inactive and PP1 counter inactive.
For CCCN(C(=O)CCNC(=O)Cn1cnc2ccccc2c1=O)c1cccc(Cl)c1 the results were IDE inh inactive, IDE act inactive, SKKanGAS inh inactive, Exocytosis inh inactive, PP5 primary inactive and PP1 counter inactive.
For CCc1noc(C)c1C(=O)N(Cc1ccccc1)c1c(N)n(CCOC)c(=O)[nH]c1=O the results were IDE inh inactive, IDE act inactive, SKKanGAS inh inactive, Exocytosis inh inactive, PP5 primary inactive and PP1 counter inactive.
`C=CCNC(=O)C1CC1(c1ccccc1)c1ccccc1` (stereo not given) gave IDE inh inactive, IDE act inactive, SKKanGAS inh inactive, Exocytosis inh inactive, PP5 primary inactive and PP1 counter inactive.
`COc1ccccc1CCC(=O)NCCCn1ccc2ccccc21` gave IDE inh inactive, IDE act inactive, SKKanGAS inh inactive, Exocytosis inh 72, PP5 primary inactive, PP1 counter inactive and Exocytosis CP01 inactive.
Screening COc1ccc(C(=O)CC2(C(=O)O)CCCCC2)cc1 returned IDE inh inactive, IDE act inactive, SKKanGAS inh inactive, Exocytosis inh inactive, PP5 primary inactive and PP1 counter inactive.
COc1ccc(C2CC(c3ccccc3)=NN2C(=O)COC(=O)c2cccnc2Cl)cc1 (stereo not given) was read as IDE inh inactive, IDE act inactive, SKKanGAS inh inactive, Exocytosis inh inactive, PP5 primary inactive and PP1 counter inactive.
Screening CC(Oc1ccc(F)cc1)C(=O)N(CCC1=CCCCC1)c1c(N)n(Cc2ccccc2)c(=O)[nH]c1=O (stereo not given) returned IDE inh inactive, IDE act inactive, SKKanGAS inh inactive, Exocytosis inh inactive, PP5 primary inactive and PP1 counter inactive.
COc1ccccc1C(=O)Nc1cccc2cccnc12 was read as IDE inh inactive, IDE act inactive, SKKanGAS inh inactive, Exocytosis inh 56, PP5 primary inactive, PP1 counter inactive and Exocytosis CP01 inactive.
Screening COc1cccc(CN(C)CC2CCCN(CCc3ccccc3C)C2)c1 (stereo not given) returned IDE inh inactive, IDE act inactive, SKKanGAS inh inactive, Exocytosis inh 57, PP5 primary inactive, PP1 counter inactive and Exocytosis CP01 inactive.
Screening CC1(C)[C@@H](O)CC[C@]2(C)[C@H]3C(=O)C=C4[C@@H]5C[C@@](C)(C(=O)O)CC[C@]5(C)CC[C@@]4(C)[C@]3(C)CC[C@@H]12 returned IDE inh inactive, IDE act inactive, SKKanGAS inh inactive, Exocytosis inh inactive, PP5 primary inactive and PP1 counter inactive.
For CCCCC[C@@H](C)N1C[C@@H](COCc2ccccc2)Oc2cc(N3CC[C@@H](N(C)C)C3)ccc2S1(=O)=O the results were Exocytosis inh 58.1 and Exocytosis CP01 68.1.
COc1ccc(N(CC(=O)NCCSCc2cccc(Cl)c2)S(C)(=O)=O)cc1Cl was read as IDE inh inactive, IDE act inactive, SKKanGAS inh inconclusive, Exocytosis inh 59.8, PP5 primary inactive, PP1 counter inactive and Exocytosis CP01 inactive.
COc1ccc(CN2CCCC(N3CCN(c4cccc(Cl)c4)CC3)C2)cc1OC (stereo not given) was read as IDE act inactive, SKKanGAS inh inactive, Exocytosis inh 67 and Exocytosis CP01 inactive.
`Cc1cccc(N2C(=O)CC(Sc3nnc(C)s3)C2=O)c1` (stereo not given) gave IDE inh inactive, IDE act inactive, SKKanGAS inh inactive, Exocytosis inh 67, PP5 primary inactive, PP1 counter inactive and Exocytosis CP01 inactive.
`Nc1ncnc2c1ncn2[C@@H]1O[C@H](CCC(=O)NCc2ccccc2)[C@@H](O)[C@H]1O` gave Exocytosis inh inactive.
For O=C1OC(CC(=O)N(Cc2nnc(-c3ccccc3Cl)o2)C2CC2)c2ccccc21 (stereo not given) the results were IDE inh inactive, IDE act inactive, Exocytosis inh inactive, PP5 primary inactive and PP1 counter inactive.
CCCCNc1c(-c2cccc(SC3CCCCC3)c2)nc2ccc(Cl)cn12 was read as IDE inh inactive, IDE act inactive, SKKanGAS inh inactive, Exocytosis inh inactive, PP5 primary inactive and PP1 counter inactive.
`CCCCCCCCN1C(=O)[C@H](CC(=O)NCCCN2CCCC2=O)C[C@@]2(C(=O)OC)CC(C)(C)CC=C12` gave Exocytosis inh inactive.
`CCOc1ccc(NC(=O)C2CCCN2S(=O)(=O)c2ccc(OCC)cc2)cc1` (stereo not given) gave IDE inh inactive, IDE act inactive, SKKanGAS inh inactive, Exocytosis inh 56, PP5 primary inactive, PP1 counter inactive and Exocytosis CP01 inactive.
For CCc1cc(=O)oc2cc(OCC(=O)N3CCC(C(N)=O)CC3)ccc12 the results were IDE inh inactive, IDE act inactive, SKKanGAS inh inactive, Exocytosis inh inactive, PP5 primary inactive and PP1 counter inactive.
`Cc1ccc(-c2noc(-c3ccccc3F)n2)cc1` gave IDE inh inactive, IDE act inactive, SKKanGAS inh inactive, Exocytosis inh inactive, PP5 primary inactive and PP1 counter inactive.
Screening Cc1c(C(=O)N2CCOCC2)sc(NC(=O)CCl)c1C#N returned IDE inh inactive, IDE act inactive, SKKanGAS inh inactive, Exocytosis inh inactive, PP5 primary inactive and PP1 counter inactive.
`C[C@H]1CN([C@@H](C)CO)C(=O)CCCn2cc(nn2)CO[C@@H]1CN(C)C(=O)Nc1ccccc1C(F)(F)F` gave Exocytosis inh inactive.
